These results are taken from PubChem BioAssay AID2156 (Johns Hopkins Ion Channel Center, 2009).

Among all 310,000 compounds or so, about 3,400 (1.1%) were called active. The sample holds actives, similar compounds and a random draw of the others, so the mix is not that of the screen. Unmarked numbers belong to inactive results.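 The calls were made as follows: active = fluorescence ratio B-score at most minus 3 library SDs, with starting brightness B-score within 2 library SDs (cut at about -5.5 in these data); inactive = the rest, inconclusive results apart.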

For this experiment, the target named is Potassium voltage-gated channel subfamily KQT member 2 (Rattus norvegicus) (UniProt O88943). As to the kind of experiment: KCNQ2 channel blockers in CHO-K1 cells – cell-based, FluxOR thallium flux, B-score, primary screen (AID 2156). The note with it: 20 min, at 10 µM; active compounds read low.
Potassium voltage-gated channel subfamily KQT member 2 (Rattus norvegicus), sequence (O88943 whole entry, looked up): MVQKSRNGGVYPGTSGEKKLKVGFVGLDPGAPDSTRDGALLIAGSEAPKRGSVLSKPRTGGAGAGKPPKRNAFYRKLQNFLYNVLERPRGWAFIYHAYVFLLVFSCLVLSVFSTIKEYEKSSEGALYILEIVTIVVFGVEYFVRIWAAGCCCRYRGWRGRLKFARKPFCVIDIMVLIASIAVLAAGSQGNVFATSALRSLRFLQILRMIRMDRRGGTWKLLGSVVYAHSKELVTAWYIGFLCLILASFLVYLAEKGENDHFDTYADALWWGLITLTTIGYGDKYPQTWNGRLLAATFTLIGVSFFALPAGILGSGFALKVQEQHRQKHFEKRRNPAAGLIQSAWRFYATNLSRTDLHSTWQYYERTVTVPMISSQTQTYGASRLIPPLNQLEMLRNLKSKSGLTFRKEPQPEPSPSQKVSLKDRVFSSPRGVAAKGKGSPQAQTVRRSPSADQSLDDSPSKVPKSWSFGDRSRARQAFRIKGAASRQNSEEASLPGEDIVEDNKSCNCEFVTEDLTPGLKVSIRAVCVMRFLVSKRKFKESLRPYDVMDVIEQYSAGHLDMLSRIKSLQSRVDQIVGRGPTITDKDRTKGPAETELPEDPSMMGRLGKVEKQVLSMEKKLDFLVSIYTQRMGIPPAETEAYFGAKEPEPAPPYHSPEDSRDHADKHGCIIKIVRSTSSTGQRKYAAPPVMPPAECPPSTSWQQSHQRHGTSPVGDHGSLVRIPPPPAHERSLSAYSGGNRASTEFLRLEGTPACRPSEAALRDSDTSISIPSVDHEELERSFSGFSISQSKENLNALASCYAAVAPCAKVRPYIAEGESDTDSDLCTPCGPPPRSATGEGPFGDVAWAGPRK
Regarding `O=C(COc1coc(CN2CCN(c3ccccc3)CC2)cc1=O)N1CCc2ccccc21`, the B-score result is “inactive”. Turning to `COCCNC(=O)COc1ccccc1C`, the B-score was -1.11.

For `Cc1nc(-c2ccc(F)cc2)c(CC(=O)Nc2cccc(S(=O)(=O)N3CCOCC3)c2)s1`, the B-score was -0.75. On to `COc1ccc(NC(=O)CN(C)C(=O)Cc2coc3cc(C)c(C)cc23)cc1`, for which the B-score is -0.02. For `CCCCn1c(N)c(N(CCOC)C(=O)c2cccc(S(=O)(=O)N(C)c3ccccc3)c2)c(=O)[nH]c1=O`, the B-score was -0.06. The same measure for `CCN1C(=O)/C(=c2\s/c(=C3\Sc4ccccc4N3C)c(=O)n2C)N(C)C1=S`: “inactive”; for `O=C(COC(=O)c1ccccc1)Nc1ccccc1Sc1ccccc1`: -0.64; for `Cc1ncc(CO)c(/C=N/NC(=O)c2cccc(S(=O)(=O)N3CCCC3)c2)c1O`: -2.49. With `CCOc1ccccc1-c1cc(C(=O)N2CCOCC2)c2ccccc2n1`, the B-score result is “inactive”. Turning to `CC(=O)n1cc([C@@H]2C=C(C(=O)N3CCN(Cc4ccc5c(c4)OCO5)CC3)O[C@H](OCc3ccc(CO)cc3)C2)c2ccccc21`, the B-score was -6.49 (active). The same measure for `CCC[C@@H]1C[C@@]1(CCC)[C@@H](NC(=O)c1ccccc1)c1ccc(C(=O)OC)cc1`: -5.11; for `Cc1c(C)n2c(SCC(=O)N3CCCC3)nnc2[nH]c1=O`: -0.73. As for `COc1cc(C(=O)NCC(=O)N2CC=C(c3ccccc3)CC2)cc(OC)c1OC`, the entry is “inactive”; as for `O=C(CCN1CCc2ccccc2C(O)(c2ccccc2)C1)c1ccc2c(c1)OCCO2` (stereo not given), -6.97 (active). On to `O=C(COC(=O)Cn1[nH]c(=O)c2ccccc2c1=O)Nc1c(Cl)cccc1C(F)(F)F`, for which the B-score entry is “inactive”. The same measure for `Cc1ccc(SCC(=O)c2cc(C)c(OC(=S)N(C)C)c(C)c2)cc1`: -7.36 (active). For the compound `O=[N+]([O-])c1cc(Cl)cc(/C=N/NC(=S)Nc2cc(S(=O)(=O)N3CCOCC3)ccc2Cl)c1O`, the B-score was -8.14 (active). As for `O=S(=O)(Nc1cccc(-c2ccc(N3CCOCC3)nn2)c1)c1ccc(Cl)c(Cl)c1`, the entry is “inactive”. `COc1ccccc1CCNC(=O)CN1C(=O)NC2(CCCC2)C1=O`: the B-score entry is “inactive”. For `COc1ccc(C2CC(c3cccs3)=NN2C(=O)CCC(=O)O)cc1OC` (stereo not given), the B-score result was “inactive”. As for `Cc1ccc(Cl)c(OCC(=O)N2CCc3ccccc3C2)c1`, the figure is -3.66; as for `Cc1ccc(NC(=O)CSCC(=O)Nc2sccc2C#N)cc1`, -0.08. Consider `COc1ccc(COC(=O)NC(C(=O)O)c2ccccc2)cc1` (stereo not given), for which the B-score result was “inactive”. As to `O=C(NCc1ccccc1)C(c1ccccc1)N(C(=O)c1csnn1)c1ccc(F)cc1` (stereo not given), the B-score was -1.89. As for `Cc1ccc2c(c1)N(CC(=O)N(Cc1ccccn1)Cc1ccco1)C(=O)C(C(C)C)O2` (stereo not given), the figure is -7.54 (active); as for `COc1ccc(C)cc1NC(=O)Nc1ccccc1SC`, “inactive”. As for `CC(=O)N1CCN(C(=O)c2cc(-c3ccc(C)o3)nc3ccccc23)CC1`, the entry is “inactive”; as for `Cc1cccc(C(=O)OC(C)C(=O)NC2CCCc3ccccc32)c1O` (stereo not given), -7.78 (active); as for `CCCCN(C)CCCNC(=O)c1cc(-c2cccs2)nc2ccccc12`, “inactive”. In the case of `Cc1cc2oc(=O)cc(CN3CCN(Cc4ccccc4)CC3)c2cc1C`, the B-score entry is “inactive”. The same measure for `CCC1CCC/C1=N\NC(=O)c1ccc(Cl)cc1` (stereo not given): “inactive”; for `Cc1nc2ccccc2c(C)c1C(=O)c1ccc(F)cc1`: -1.04; for `CC1=NNC(=O)C1Cc1c(Cl)cccc1Cl` (stereo not given): “inactive”. In the case of `CCCCCC(=O)N1CCN(S(=O)(=O)c2ccc3c(c2)OCCCO3)CC1`, the B-score was -1.36.

For `COc1ccc(OCCCC(=O)OC(C)C(=O)Nc2ccccc2[N+](=O)[O-])cc1` (stereo not given), the B-score was -0.14.

Take `CNS(=O)(=O)c1cccc(C(=O)NC2CCCc3ccccc32)c1` (stereo not given): the B-score is -2.62.

Consider `CCOc1cc(N2CCOCC2)c(OCC)cc1NC(=O)COc1cccc(Cl)c1`, for which the B-score entry was “inactive”. As for `COc1ccc(OC)c(NC(=O)CN(Cc2ccc(Cl)cc2)S(C)(=O)=O)c1`, the figure is -0.01. The same measure for `Cc1ccc(S(=O)(=O)Oc2ccc(/C=N/NC(=O)c3ccncc3)cc2)cc1`: -0.5; for `COc1cccc(COc2ccc(N(C)S(=O)(=O)c3ccccc3)cc2)c1`: -8.25 (active); for `Cc1ccc(-c2nn(-c3ccc(F)cc3)cc2C(=O)NCC(c2cccs2)N2CCOCC2)cc1` (stereo not given): -1.75. The same measure for `CCCCN(C(=O)c1ccc(C)o1)c1c(N)n(CCCC)c(=O)[nH]c1=O`: “inactive”; for `Cc1ccc(CN2CCN(c3ccccc3Cl)CC2)o1`: -0.4.

Take `CCOc1ccc2c(c1)C(c1ccc(C)cc1)=NNC(c1ccc(C)cc1)=N2`: the B-score is -1.45. As for `CCOC(=O)c1sc(=S)n2c1[nH]c(=O)c1ccc(C(=O)OC)cc12`, the entry is “inactive”; as for `CN1CCc2ccccc2C1Cc1ccccc1NC(=O)c1sc2ccccc2c1Cl` (stereo not given), -6.56 (active). The same measure for `CC(=O)c1c(C)[nH]c(C(=O)CN2C(=O)NC(C)(C)C2=O)c1C`: “inactive”; for `Cn1c2ccccc2c2c(C(=O)N3CCN(c4ccc(F)cc4)CC3)cn(C3CCCC3)c(=O)c21`: -5.96 (active). The same measure for `CCOc1ccc(C(C)=O)cc1COC(=O)CNC(=O)c1cccs1`: “inactive”; for `FC(F)(F)c1ccc2c3n(nc2c1)CCN=C3c1ccc(Cl)cc1`: “inactive”; for `Cc1ccc2nc(SCC(=O)N3CCN(c4ccccc4)CC3)nc(=O)n2c1`: -0.18. Turning to `O=C(Cc1cccc2ccccc12)NCCC1=CCCCC1`, the B-score is -0.18. In the case of `Cc1cc(C)c(-c2csc(NC(=O)CCCc3nc4ccccc4c(=O)[nH]3)n2)c(C)c1`, the B-score result was “inactive”. As for `Cc1cc(C(=O)NNC(=O)c2cccc(S(=O)(=O)N3CCOCC3)c2)c2ccccc2n1`, the figure is -0.22; as for `COc1cccc(-c2cnc(OC(C)(C)C)nc2OC(C)(C)C)c1`, -7.02 (active); as for `Cc1cc(C)cc(NC(=O)COc2coc(CN3CCN(c4ccccc4)CC3)cc2=O)c1`, “inactive”. The same measure for `Cc1cccc(OCC(=O)NCCCNC(=O)c2ccccn2)c1`: -0.01; for `CC(OC(=O)C1CC(=O)N(Cc2ccccc2)C1)C(=O)Nc1ccccc1[N+](=O)[O-]` (stereo not given): “inactive”; for `O=C(O)c1ccccc1C(=O)Nc1ccccc1[N+](=O)[O-]`: -1. As for `O=C(Nc1ccccc1Cl)/C(Cl)=C(\Cl)S(=O)c1ccccc1` (stereo not given), the figure is -9.85 (active). Regarding `COc1cccc(CNc2nc3nc4c(c(=O)n3[nH]2)CCC4)c1`, the B-score entry was “inactive”. As for `CCOC(=O)c1c(NC(=O)CSc2cn(CC)c3ccccc23)sc2c1CCC2`, the B-score was -7.2 (active). As for `C=CCCN(Cc1ccccc1)S(=O)(=O)c1ccccc1Br`, the entry is “inactive”; as for `Cc1ccc(NS(=O)(=O)c2ccc(C(=O)NCCCN3CCOCC3)cc2)cc1`, -0.52. The same measure for `CCOC(=O)c1cnc2nc(SCc3ccccc3Cl)[nH]n2c1=O`: -0.81; for `CC(=O)CC[C@@H](C)O[C@@H]1OC(C)[C@H](O)CC1O` (stereo not given in full): -0.8; for `COC(=O)c1ccc(C(NC(=O)OCc2ccccc2)/C(F)=C/[C@@H](C)C(=O)O)cc1` (stereo not given in full): -1.01. In the case of `OC(COc1cccc2ccccc12)CN1CCN(c2ccccn2)CC1` (stereo not given), the B-score entry is “inactive”.

Regarding `CCc1noc(C)c1C(=O)Nc1nc(-c2ccccc2)cs1`, the B-score was -0.22. The same measure for `O=[N+]([O-])c1cccc(Nc2c3ccccc3nc3ccccc23)c1`: -5.7 (active); for `O=C(CN1CCC(O)(c2ccccc2)CC1)Nc1ccc2c(c1)OCCO2`: “inactive”. For `COc1ccc(C(CNC(=O)c2ccc(NS(=O)(=O)c3ccc(F)c(C)c3)cc2)N(C)C)cc1` (stereo not given), the B-score entry was “inactive”. As for `O=C(Nc1nc(-c2ccco2)c(-c2ccco2)s1)c1ccco1`, the figure is -3.35; as for `CCC(CC)c1nnc(NC(=O)C2=COCCO2)s1`, -0.29; as for `CCN(CC(=O)Nc1cc(Cl)ccc1C)C(=O)CN1C(=O)NC2(CCCC2)C1=O`, -0.62. As for `O=C(Nc1ccccc1N1CCOCC1)c1csc2c1CCCC2`, the figure is -4.47; as for `CC(=O)N1N=C(c2ccncc2)OC1(Cc1ccccc1)Cc1ccccc1`, -7.53 (active). The same measure for `COc1ccc(C(CNC(=O)COc2ccccc2OC)N2CCCCC2)cc1` (stereo not given): “inactive”.

For `CC(C)[C@H](NC(=O)OCc1ccccc1)C(=O)OCc1ccccc1`, the B-score is -7.34 (active).

`CCN(Cc1ccccc1)S(=O)(=O)c1cc2c3c(c1)CCN3C(=O)CC2`: the B-score was -0.41. For `Cc1cccc(N2CC(C(=O)Nc3ccccc3N3CCCC3)CC2=O)c1C` (stereo not given), the B-score entry was “inactive”. As for `O=C(CN1CCN(c2ccc(O)cc2)CC1)Nc1cc(S(=O)(=O)N2CCOCC2)ccc1Cl`, the figure is -0.82; as for `O=C(N/N=C/c1cc(Br)c(O)c([N+](=O)[O-])c1)C(O)(c1ccccc1)c1ccccc1`, “inactive”; as for `Cc1cccc(-[n+]2c(-c3cccc(Br)c3)[nH]c3nc4ccccc4nc32)c1`, -6.92 (active). As for `NC(=O)c1ccsc1NC(=O)COC(=O)Cc1n[nH]c(=O)c2ccccc12`, the figure is -1.74. As for `Cc1ccccc1NC(=O)NCC1CCN(Cc2cccc(Cl)c2)CC1`, the entry is “inactive”.

For the compound `CCOC(=O)C1CCN(C(=O)Nc2cccc(OC)c2)CC1`, the B-score is -0.14. Consider `COC(=O)c1sccc1NC(=O)c1cc(OC)c(OC)c(OC)c1`, for which the B-score entry is “inactive”.

`Cc1ccc(C(=O)CN2C(=O)NC3(CCc4ccccc43)C2=O)c(C)c1` (stereo not given): the B-score was -1.41. The same measure for `COc1ccc(NC(=O)CN(C)C(=O)CC2CCCCC2)cc1`: -0.05. `CCCC(=O)Nc1ccc(Cl)c(NC(=O)c2ccc(Br)o2)c1`: the B-score entry is “inactive”.

Take `Cc1ccccc1N1CCN(CC(=O)NCc2ccc(Cl)cc2)CC1`: the B-score was -8.15 (active).

With `CCCCn1c(N)c(N(CC(C)C)C(=O)C2CSC3(C)CCC(=O)N23)c(=O)[nH]c1=O` (stereo not given), the B-score was -1.75.

As to `COc1ccc(CCNc2nc(-c3cccc(NC(C)=O)c3)cs2)cc1OC`, the B-score is -0.02. As for `O=C(Nc1ccccc1[N+](=O)[O-])C1C(c2ccccc2)=C1c1ccccc1`, the figure is -5.88 (active).
